Results filed as inconclusive are left out. A call without a number means that no potency is given here. Activity calls are given as the source filed them. The call rests on the fitted dose curve; in most records, active means well fitted inhibition curve with a large enough effect; inconclusive means small, poorly fitted or top-dose-only effect; inactive means no such curve, though single readings can be large or run the other way.

The record followed here is PubChem BioAssay AID651599 (National Center for Advancing Translational Sciences (NCATS), 2012).
Potency means the concentration at half of the fitted maximal effect.

Tumor susceptibility gene 101 protein (Homo sapiens), sequence (Q99816 whole entry, looked up, the tested form may be a part): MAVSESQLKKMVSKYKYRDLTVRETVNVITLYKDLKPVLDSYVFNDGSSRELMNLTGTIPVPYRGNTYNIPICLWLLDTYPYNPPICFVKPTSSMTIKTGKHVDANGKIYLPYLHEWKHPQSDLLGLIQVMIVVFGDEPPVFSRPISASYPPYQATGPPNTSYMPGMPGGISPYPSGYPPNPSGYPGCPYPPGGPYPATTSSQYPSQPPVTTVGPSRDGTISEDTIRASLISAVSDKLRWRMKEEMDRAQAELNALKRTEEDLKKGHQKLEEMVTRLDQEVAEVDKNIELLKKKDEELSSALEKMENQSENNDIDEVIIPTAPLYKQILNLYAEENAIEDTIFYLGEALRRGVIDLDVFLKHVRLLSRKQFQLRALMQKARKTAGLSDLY

This test concerns the target Tumor susceptibility gene 101 protein (Homo sapiens) (UniProt Q99816). The experiment in a line: qHTS Assay for Iinhibitors of HIV-1 Budding by Blocking the Interaction of PTAP/TSG101: Hit Validation in TR assay. Conditions: Tsg101 binding domain + Texas Red-labeled PTAP peptide, fluorescence polarization, 20 min; series mostly up to 57.5 µM. A digest of the protocol:
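Texas Red-PTAP peptide (50 nM) binding to Tsg101 binding domain (10 uM), both final, in pH 7.5 HEPES buffer, read as polarization after 20 min at room temperature; compounds pinned before peptide addition.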
Turning to `CC(=O)c1ccc2c(c1)c(C#N)c1ccccc1[n+]2[O-]`, the Potency entry is “inactive”.
In the case of `O=C1/C(=C\c2ccc(-c3ccccc3Cl)o2)SC(=S)N1CC1CCCO1` (centres undefined) it was “inactive”; in that of `COc1ccc(CNC(=O)C(C#N)c2nc3ccccc3nc2N2CCCC2)cc1` (centres undefined), “inactive”.
Consider `CSC1=NSC2=NC(=O)/C(=C/c3coc4ccc(O)cc4c3=O)C(=N)N12`, for which the Potency entry was “inactive”.
For the compound `Cc1ccc(N2C(=O)c3cccc4c(N5CCN(C)CC5)ccc(c34)C2=O)c2cccnc12`, the Potency result was “inactive”.
Take `CN(C)c1ccc(/C=C2\SC(=O)N(CC(O)Cn3c4ccccc4c4ccccc43)C2=O)cc1` (centres undefined): the Potency result was “inactive”.
The value for `CN(C)CCNc1ccc2ncn3c4ccc(O)cc4c(=O)c1c23` was “inactive”.
Consider `CCN(CC)C(=O)Cn1c(=O)c2ccccc2n2c(=S)sc(-c3cccc(C)c3)c12`, for which the Potency entry was “inactive”.
Take `O=c1[nH]c(S)c(/C=C2\C=Nc3ccccc32)s1`: the Potency entry is “inactive”.
`CCN(CC)c1ccc(/C=C(/C#N)c2nc3ccc(C)cc3[nH]2)c(OC(C)C)c1`: the Potency result is “inactive”.
On to `CC1CCN(c2ccc3c(c2)S(=O)(=O)c2ccccc2C3=O)CC1`, for which the Potency entry was “inactive”.
`O=c1oc2c3c4c(cc2c2c1CCC2)OCCN4CCC3`: the Potency result was “inactive”.
With `CCOC(=O)Cn1c(=NC(=O)c2ccc([N+](=O)[O-])s2)sc2ccccc21`, the Potency result was “inactive”.
In the case of `O=C(C1=NN(c2ccccc2)C2C(=O)N(c3cccc(Cl)c3)C(=O)C12)c1ccccc1` (centres undefined) it was 29.1 µM (active); in that of `N#CC(C(=O)NCc1ccccc1)c1nc2ccccc2nc1N1CCCC1` (centres undefined), “inactive”.
The value for `COc1ccc(/C(O)=C/c2nc3ccccc3n(-c3ccccc3)c2=O)cc1` was “inactive”; that for `CC1CCCN(Cc2c(O)ccc3c2O/C(=C\c2ccco2)C3=O)C1` (centres undefined) was “inactive”.
As to `Nc1ccc(-c2c3ccc(=O)cc-3oc3cc(O)ccc23)cc1C(=O)O`, the Potency is 36.6 µM (active).
Take `Cn1c(=O)c(N)c2c3c(c(Br)ccc31)C(=O)c1ccccc1-2`: the Potency is 18.3 µM (active).
Take `Cc1cc(=O)oc(C)c1C(=O)Nc1ccc2ncccc2c1`: the Potency result is “inactive”.
Take `O=C1/C(=N\S(=O)(=O)c2cccs2)C([n+]2ccccc2)=C([O-])c2ccccc21`: the Potency result was “inactive”.
The value for `O=c1[nH]c(-[n+]2ccccc2)c(/C=N/NC([S-])=Nc2ccccc2)s1` was “inactive”.
For the compound `COc1ccc2nc3ccccc3[n+]([O-])c2c1`, the Potency entry was “inactive”.
The value for `ClCc1nc2ccccc2n1Cc1ccccc1` was “inactive”; that for `CCCN(CCC)S(=O)(=O)c1ccc(C(=O)OCCN2C(=O)c3cccc4c(N5CCOCC5)ccc(c34)C2=O)cc1` was “inactive”.
`Nc1c(C(=O)O)sc2nc(-c3ccccc3)cc(-c3ccc(Cl)cc3)c12`: the Potency entry is “inactive”.
In the case of `O=C1c2cccc3c(O)ccc(c23)C(=O)N1Cc1ccco1` it was “inactive”.
In the case of `CCCCCOc1ccc(/C=c2\sc3nc(=O)c(-c4ccccc4)nn3c2=O)cc1OC` it was “inactive”; in that of `Brc1ccc(C2=CC(c3cccs3)n3ncnc3N2)cc1` (centres undefined), “inactive”; in that of `CCN1C(=O)c2cccc3c(N)ccc(c23)C1=O`, “inactive”.
Take `COc1cccc2c1C(=O)c1c(O)c3c(c(O)c1C2=O)C[C@@](O)(C(=O)CO)C[C@@H]3OC1CC(N)C(O)C(C)O1` (some centres undefined): the Potency result is “inactive”.
Regarding `CCC(=O)Nc1ccc(NC(=O)C23CC4CC(CC(C4)C2)C3)cn1`, the Potency entry is “inactive”.
As to `CCCCCn1nc(-c2ccccc2)c2nc3ccccc3nc21`, the Potency entry was “inactive”.
For `CC(=O)c1ccc(N2C(=O)C3C(C2=O)C(C(=O)c2ccc(Cl)cc2)N2CCCC32)cc1` (centres undefined), the Potency entry is “inactive”.
In the case of `CC(=O)Nc1ccc(N2C(=O)c3cccc4c(O)ccc(c34)C2=O)cc1`, the Potency entry was “inactive”.
As to `Oc1[nH]c2ccc(Br)cc2c1N=Nc1ccc(F)cc1`, the Potency entry was “inactive”.
With `C=CCn1c(=N)c(S(=O)(=O)c2ccc(C)c(C)c2)cc2c(=O)n3ccccc3nc21`, the Potency result is “inactive”.
The value for `CCN(CC)c1ccc(/C=c2\sc3nc4ccccc4n3c2=O)c(O)c1` was “inactive”.
The value for `N#Cc1ccsc1NC(=O)CSc1nncs1` was “inactive”.
